From PubChem BioAssay (Tox21)
Activity calls are given as the source filed them. Calls come from the whole dose curve; as a rule, active = well fitted curve in the direction sought with a large enough effect in the repeat runs; inconclusive = weak or mixed curves; inactive = flat fitted curve, though single readings scatter.

Assay: qHTS assay to test for compound auto fluorescence at 460 nm (blue) in HepG2 cells (AID 720687)
Conditions: autofluorescence 405/460 nm, 1 h; series mostly up to 91.3 µM
Description: U.S. Tox21 Program National Center for Advancing Translational Sciences [NCATS] NIH Chemical Genomics Center [NCGC] U.S. Environmental Protection Agency [EPA] National Institutes of Environmental Health Sciences [NIEHS] National Toxicology Program [NTP] U.S. Food and Drug Administration [FDA] Tox21 Assay Overview: Compound auto fluorescence often interferes with screening of the compound library against various biological targets and signaling pathways. Some of these compounds may have fluorophoric properties. Such properties may interfere with the assay outputs resulting in false positives and/or negatives. To decrease such complications and ensure the compound activities are relevant in terms of biological response, the Tox21 10K compound library was screened for auto fluorescence. From the fluorophores used as reporter signals in our screening assays, the auto fluorescence equivalencies of compounds against three fluorophores have been evaluated: Triamterene, Fluorescein and Rose Bengal sodium for blue, green and red fluorescence, respectively. The fluorescence intensities were measured using Excitation/Emission wavelengths at 405/460nm, 485/535nm and 540/590nm for blue, green and red labels, respectively. This assay includes the blue fluorescence data.
Tox21 Assay Protocol Summary: 2,000 HepG2 cells in 5 uL of culture medium (MEM containing 10% FBS) per well were dispensed into black wall/clear bottom 1536-well plates using a Multidrop Combi Dispenser (ThermoFisher Scientific, Waltham, MA). The assay plates were incubated overnight at 37 C to allow cell attachment to the well bottom, followed by the transfer of 23 nL compound or DMSO vehicle by a pintool work station (Kalypsys , San Diego, CA). After the assay plates were incubated for 1 hr at 37 C and 5% CO2, fluorescence intensities in the assay plates were measured by an Envision (PerkinElmer, Shelton, CT) plate reader using three labels for measuring blue, green and red fluorescence at […] 460, 535 and 590 nm respectively.
% is set by controls: 0 for no effect and ±100 for the full control effect.

Row | SMILES | outcome | fluorescence, % of fluorescent control
1 | NC(=O)N[C@@H](CCC(=O)O)C(=O)O | inactive | –
2 | Nc1ccn([C@@H]2O[C@H](CO)[C@@H](O)C2(F)F)c(=O)n1 | inactive | –
3 | C[C@H]1[C@H](NC(=O)/C(=N/OC(C)(C)C(=O)O)c2csc(N)n2)C(=O)N1S(=O)(=O)O (stereo in doubt) | – | 0.0116% [at 18.6 µM] (inactive)
4 | CC1=NN(c2cccc(S(=O)(=O)O)c2)C(=O)C1 | inactive | –
5 | O=S(=O)(O)c1cccc(S(=O)(=O)O)c1 | inactive | –
6 | C[N+]1(C)CCCC(OC(=O)C(O)(c2ccccc2)c2ccccc2)C1 (stereo not given) | – | -0.102% [at 18.6 µM] (inactive)
7 | CCCCCCCCCC[N+](C)(C)[O-] | inactive | –
8 | CC(C)NNC(=O)c1ccncc1 | inactive | –
9 | Cc1ccc(C(=O)c2ccc(CC(=O)O)n2C)cc1 | – | -0.0013% [at 18.6 µM] (inactive)
10 | CCOC(=O)COC(=O)c1ccccc1C(=O)OCC | inactive | –
11 | CO/N=C(\C(=O)N[C@@H]1C(=O)N2C(C(=O)O)=C(CSc3nc(=O)c(O)nn3C)CS[C@H]12)c1csc(N)n1 | inactive | –
12 | C1CCC2(CCCCO2)OC1 | inactive | –
13 | NS(=O)(=O)Cc1noc2ccccc12 | inactive | –
14 | CC(=O)OCC(=O)[C@@]1(O)[C@H](C)C[C@H]2[C@@H]3CCC4=CC(=O)C=C[C@]4(C)[C@@]3(F)[C@@H](O)C[C@@]21C | inactive | –
15 | CC(C)c1ccc2ncccc2c1 | inactive | –
16 | CC(=O)C1CCCCC1=O (stereo not given) | inactive | –
17 | O=C(O)CNC(=O)c1ccccc1 | inactive | –
18 | C=CC(=O)OCCCl | inactive | –
19 | CCCCCCCC1CCCC1=O (stereo not given) | inactive | –
20 | [K+] | inactive | –

Row | SMILES | outcome | fluorescence, % of fluorescent control
21 | CC(C)(C)OC(=O)c1cccc(N)c1 | inactive | –
22 | CC1(C)[C@@H]2CC[C@@]1(C)[C@H](O)C2 | inactive | –
23 | CC12CCC(C(=O)C1=O)C2(C)C (stereo not given) | inactive | –
24 | COCCOC[C@H](CC1(C(=O)NC2CCC(C(=O)O)CC2)CCCC1)C(=O)Oc1ccc2c(c1)CCC2 (stereo not given in full) | inactive | –
25 | CCC(=O)OCc1ccccc1 | inactive | –
26 | CCOCC(C)O (stereo not given) | inactive | –
27 | CN(C)C(=O)Oc1ccc[n+](C)c1 | inactive | –
28 | CC(=O)N1C[C@H](O)C[C@H]1C(=O)O | inactive | –
29 | O=C(O)CC(C(=O)O)S(=O)(=O)O (stereo not given) | inactive | –
30 | CC(=O)NC(=O)c1ccccc1O | inactive | –
31 | CCCCOCCOC(=O)CCCCCCCCC(=O)OCCOCCCC | inactive | –
32 | CCC1C(=O)OCC1Cc1cncn1C (stereo not given) | inactive | –
33 | CCCn1cc[n+](C)c1C | inactive | –
34 | O=CN(CCO)CCO | inactive | –
35 | CC(C)(C#N)Nc1nc(Cl)nc(NC2CC2)n1 | inactive | –
36 | Nc1ccccn1 | inactive | –
37 | CC(C)C1CCC(O)CC1 (stereo not given) | inactive | –
38 | CC(=O)Nc1ccc(OCC(O)CNC(C)C)cc1 (stereo not given) | inactive | –
39 | c1ccc(CCc2ccccc2)cc1 | inactive | –
40 | O=C(O)CNC(=O)c1ccc(CO)o1 | inactive | –
